27 compounds from PubChem BioAssay (NCI) can be followed below.

Molecules are shown by their SMILES. The panel holds about 83,000 compounds, 20% with a hit somewhere; the sample as a whole holds those more often.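 Percent growth is the endpoint: 0 to 100 indicates growth inhibition (40 means 60% inhibition), 0 means no net growth, and negative values indicate cell death.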 Values without a mark were called inactive. Activity calls are given as the source filed them. The calls were made as follows: active = growth percent below 10; inactive = the rest.

Common to all, as to test: NCI-60 one-dose screen, 48 h (100 = growth as untreated, 0 = no growth, -100 = all killed)
Common to all, as to conditions: 10 µM unless noted

Test [1] has as its system DU-145 prostate.
Test [2] deals with K-562 leukemia.
Test [3] deals with MALME-3M melanoma.
The test system of test [4] is MDA-MB-231 breast.
Test [5] has as its system RXF 393 renal.
Test [6] relates to SF-268 CNS.
Test [7] has as its system SF-295 CNS.
For test [8], the system named is SF-539 CNS.
Test [9] relates to UACC-257 melanoma.
For test [10], the system named is M14 melanoma.

`C#Cc1cccc(NC(=O)c2ccccc2NC(=O)C=C)c1`: the growth in test [1] was 95.6% [8.25 µM]; in test [2] it was 98.8% [8.25 µM]; in test [3] it was 102% [8.25 µM]; in test [4], 102% [8.25 µM]; in test [5], 120% [8.25 µM]; in [6], 95.6% [8.25 µM]. For the same compound, the growth in test [7] is 105% [8.25 µM]; in [8], 92% [8.25 µM]; in test [9], 104% [8.25 µM]; in [10] it was 103% [8.25 µM].

Regarding `CC(=O)NCC1c2c(n(C)c3c(Cl)c(Cl)ccc23)C(=O)NC1(C)C` (stereo not given), the growth in test [1] was 108%; in test [2], 79.5%; in test [3] it was 108%; in [4] it was 112%; in test [5], 90.5%; in test [6] it was 108%. Moreover, the growth in [7] is 89.5%; in [8], 94.5%; in test [9] it was 103%; in test [10], 94.2%.

For the compound `Nc1ccc(-c2cc3c(Nc4ccc(Oc5cccc(C(F)(F)F)c5)c(Cl)c4)ncnc3s2)cc1`, the growth in [1] is 72.5%; in test [2] it was 24.9%; in test [3], 91.8%; in test [4], 95.1%; in [5], 35.7%; in test [6], 66.1%. Also, the growth in test [7] was 77.2%; in test [8] it was 74.5%; in test [9] it was 77%; in test [10] it was 86.6%.

Regarding `C=C(C)C(=O)Nc1ccc(NC(C)C)cc1`, the growth is 133% in test [1]; 134% in test [2]; 220% in test [3]; 123% in test [4]; 29.7% in [5]; 107% in test [6]. In addition, the growth in test [7] is 147%; in [8], 100%; in test [9], -7.29% (active); in test [10], 101%.

As to `CSc1nc(Nc2cccc(NC(=O)/C(C#N)=C/c3c(Cl)cccc3Cl)c2)c(C#N)c(-c2cccc([N+](=O)[O-])c2)n1`, the growth in [1] was 58%; in test [2], 20.4%; in test [3], 96.5%; in [4], 52.5%; in test [5] it was 68.3%; in [6], 59.6%. Also, the growth in [7] was 92%; in test [8], 65.2%; in test [9] it was 73.5%; in test [10] it was 22.6%.

Take `O=C(O)COc1ccc(Cl)cc1C1CCCCC1`: the growth in test [1] was 110%; in [2], 91.8%; in test [3] it was 104%; in test [4] it was 98.5%; in test [5], 102%; in test [6] it was 102%. The growth in test [7] is 109%; in [8], 107%; in test [9], 114%; in test [10], 102%.

For `O=C(CN(C(=O)Cn1c(=O)n2nnnc2c2ccccc21)c1ccccc1C(F)(F)F)Nc1ccc(C(F)(F)F)cc1`, the growth in test [1] was 110%; in test [2], 101%; in test [3], 103%; in test [4], 104%; in [5], 116%; in test [6] it was 103%. Further, the growth is 104% in test [7], 101% in test [8], 115% in [9] and 102% in [10].

Consider `COc1ccc(-c2nc3cc(C(=O)Nc4cc(OC)c(OC)c(OC)c4)ccc3n2C2CCCCC2)cc1`, for which the growth in test [1] is 103%; in test [2], 76.1%; in test [3] it was 95.6%; in test [4], 88.6%; in test [5], 103%; in [6] it was 100%. In addition, the growth is 104% in test [7], 88.6% in test [8], 100% in test [9] and 96% in [10].

`CSc1nc(Nc2cccc(NC(=O)CCl)c2)c(C#N)c(-c2cccc([N+](=O)[O-])c2)n1`: the growth in [1] was 13.4%; in test [2], 5.6% (active); in test [3], 37.3%; in [4] it was 68.4%; in [5], 43.7%; in test [6], 34%. Moreover, the growth in test [7] is 95.4%; in test [8] it was 73.3%; in test [9], 84.6%; in test [10] it was 48.7%.

For the compound `Cc1nc2c3c(-c4ccccc4)c(-c4ccccc4)oc3ncn2n1`, the growth in [1] was 104%; in test [2], 94.3%; in test [3] it was 109%; in test [4], 83.3%; in test [5] it was 99.6%; in test [6] it was 94%. Further, the growth was 92.7% in [7], 90.2% in test [8], 106% in test [9] and 102% in test [10].

On to `O=C(O)c1ccc(N=CC(=O)c2ccc(-c3ccccc3)cc2)cc1`, for which the growth is 112% in [1]; 116% in test [2]; 97.7% in [3]; 101% in [4]; 118% in test [5]; 109% in test [6]. Moreover, the growth in test [7] is 104%; in test [8] it was 104%; in test [9], 93.1%; in test [10], 94.1%.

In the case of `O=C(O)c1ccc(NC(=O)c2ccc(-c3cccc([N+](=O)[O-])c3)o2)cc1`, the growth in test [1] is 105%; in test [2] it was 107%; in test [3], 86.4%; in [4] it was 96.1%; in test [5], 113%; in test [6], 98.5%. The growth was 98.8% in test [7], 99.4% in [8], 105% in test [9] and 107% in [10].

For `NC(=O)c1cc(Br)ccc1NC(=O)/C=C/c1ccccc1`, the growth in test [1] was -5.67% (active); in test [2], 15%; in test [3], 96.5%; in test [4], 45.3%; in test [5] it was 39.3%; in test [6] it was 43.5%. Further, the growth in test [7] is 51.3%; in test [8] it was 9.78% (active); in test [9] it was 49.1%; in test [10], 28.3%.

For the compound `Brc1ccc(-c2csc(Nc3ccccn3)n2)cc1`, the growth in test [1] was 109%; in test [2], 57.1%; in [3], 76.3%; in test [4], 86.3%; in test [5] it was 118%; in test [6], 115%. The growth in test [7] was 99.9%; in test [8] it was 102%; in test [9], 105%; in test [10], 96.9%.

As to `COc1ccc(S(=O)(=O)N2CCCCCC2)cc1NC(=O)c1[nH]c(C)c2c1CCCCC2=O`, the growth is 58% in test [1]; 21.4% in [2]; 55.6% in [3]; 36.3% in test [4]; 34.7% in test [5]; 52.8% in [6]. The growth in test [7] is 25.5%; in test [8], 29.9%; in [9] it was 34.5%; in test [10], 42.8%.

With `CCCN1CCN(c2ccc3nc(-c4ccc5nc(-c6ccc(OCC)cc6)[nH]c5c4)[nH]c3c2)CC1`, the growth in test [1] is 21.2%; in test [2] it was -47.4% (active); in test [3], 0.636% (active); in test [4], 84.8%; in [5] it was -31.3% (active); in test [6], 68.6%. Further, the growth in [7] is 41.4%; in [8], 58.3%; in test [9] it was 39.7%; in test [10], -27.2% (active).

As to `Cc1nc(/N=C(\N)NC(=O)Nc2cccc([N+](=O)[O-])c2)sc1C`, the growth in test [1] is 89.8%; in [2] it was 14.3%; in test [3] it was 78.2%; in test [4], 98.8%; in [5] it was 91.4%; in test [6], 92.9%. Besides, the growth in test [7] was 83.3%; in test [8], 78.4%; in test [9], 88.5%; in test [10] it was 57.1%.

Take `CN1CCN(CCCOc2cccc3nc(Nc4ccc(Cl)c(F)c4)ccc23)CC1`: the growth in test [1] was 38.8%; in test [2], -48.6% (active); in [3], 1.94% (active); in [4] it was -57.6% (active); in test [5] it was 54%; in test [6], 44.3%. Further, the growth in test [7] was 46%; in test [8], 16.9%; in test [9], -31% (active); in test [10], -27.7% (active).

For `COc1ccc(/C=C(\C#N)C(=O)Nc2cccc(Nc3nc(SC)nc(-c4cccc([N+](=O)[O-])c4)c3C#N)c2)cc1OC`, the growth was 107% in [1]; 77.9% in test [2]; 97% in [3]; 68.9% in [4]; 110% in [5]; 103% in test [6]. Also, the growth in test [7] is 97.2%; in test [8], 93.4%; in test [9] it was 103%; in test [10], 91.5%.

In the case of `COc1cc(/C=C/C(=O)c2c(C)oc3nc[nH]c(=O)c23)cc(OC)c1OC`, the growth in test [1] is 64.8%; in [2], 45.2%; in test [3], 88.1%; in [4] it was 86.7%; in test [5], 66.3%; in test [6], 81.3%. For the same compound, the growth is 104% in test [7], 95.7% in [8], 73% in [9] and 75.3% in [10].

Regarding `O=CNc1ccc2c(c1)Cc1cccc(NC=O)c1-2`, the growth was 106% in test [1]; 104% in [2]; 106% in test [3]; 83.5% in test [4]; 103% in test [5]; 94.2% in test [6]. For the same compound, the growth in [7] was 111%; in test [8], 101%; in test [9], 93.4%; in test [10], 91.2%.

Turning to `CC1CCNC(C)C1` (stereo not given), the growth was 110% in test [1]; 108% in test [2]; 110% in test [3]; 107% in test [4]; 108% in test [5]; 104% in test [6]. Also, the growth in test [7] was 103%; in test [8], 99%; in [9], 110%; in [10], 102%.

With `Cc1ccc2c(C(C[N+](=O)[O-])c3ccccc3F)c(-c3ccccc3)[nH]c2c1` (stereo not given), the growth is 66.2% in test [1]; 11.8% in [2]; 46.1% in test [3]; 61.4% in [4]; 63.6% in test [5]; 46.7% in test [6]. Also, the growth in test [7] was 17.6%; in [8], 52.3%; in test [9], 46.9%; in test [10], 26.2%.

Consider `O=C1/C(=C/c2ccc3c(c2)OCO3)SC(=S)N1CCc1ccc(O)cc1`, for which the growth in test [1] was 52.3%; in [2], 95.8%; in [3], 89.5%; in [4] it was 91.2%; in test [5] it was 111%; in test [6] it was 95.2%. Also, the growth was 99.5% in test [7], 91.8% in test [8], 99.7% in [9] and 94.4% in test [10].

As for `O=C1Nc2cc(-c3ccc(O)cc3)ccc2/C1=C/c1ccc[nH]1`, the growth in test [1] was 1.75% (active); in test [2], 3.69% (active); in test [3], 15.3%; in test [4] it was 13.2%; in test [5], -27.3% (active); in test [6], 21.7%. Moreover, the growth in test [7] is -20.7% (active); in test [8], -14.6% (active); in [9], 20%; in [10], 10.9%.

Regarding `COc1cccc(Nc2nc(SC)nc(-c3cccc([N+](=O)[O-])c3)c2C#N)c1`, the growth in test [1] is 81.4%; in [2] it was 85.4%; in [3] it was 72.7%; in [4] it was 65.8%; in test [5], 68.2%; in test [6] it was 88%. For the same compound, the growth in [7] was 62.6%; in [8], 81.4%; in test [9] it was 88.5%; in test [10], 83.4%.

In the case of `O=C(C(=O)c1ccc2c(c1)OCO2)c1ccc2c(c1)OCO2`, the growth in [1] was 111%; in [2], 108%; in [3], 104%; in [4], 100%; in test [5], 105%; in test [6], 99%. The growth was 120% in test [7], 114% in test [8], 87.8% in test [9] and 101% in test [10].
